The values that follow come from PubChem BioAssay (EPA / NIEHS).

Inconclusive results are not listed. Activity calls are given as the source filed them. The calls were made as follows, unless noted: active = hit-call score of the fitted dose curve at least 0.9, where 1 is the maximum; inactive = score below 0.9.

Assay [1] in a line: ATG_GLI_CIS: Attagene CIS-FACTORIAL HepG2 Assay for human Zinc Finger Protein GLI1 (AID 2282945). Particulars: HepG2, Attagene cis-factorial reporter mRNA, GLI element; actives raise or lower the signal. Put shortly:
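Bidirectional curve fits relative to DMSO, using reporter mRNA levels from RT-PCR plus capillary electrophoresis. Cells were HepG2 transiently carrying cis-regulated reporter constructs, harvested 24 h after dosing.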

The nature of assay [2]: ATG_GRE_CIS: Attagene CIS-FACTORIAL HepG2 Assay for human Glucocorticoid Response Elements (GRE) (AID 2282947). Particulars: HepG2 GRE cis-reporter, Attagene multiplex mRNA; actives raise or lower the signal. Put shortly:
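Multiplexed cis-reporter mRNA induction, HepG2, 24 h post-dose. RT-PCR, FAM-labelled, HpaI-digested amplicons by CE. Bidirectional fit vs DMSO.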

Assay [3] concerns the target Heat shock factor protein 1 (Homo sapiens) (UniProt Q00613). The experiment in a line: ATG_HSE_CIS: Attagene CIS-FACTORIAL HepG2 Assay for human Heat Shock Transcription Factor 1 (HSE) (AID 2282953). The conditions noted are these: HepG2 HSE cis-reporter, Attagene RNA transcription; actives raise or lower the signal. A digest of the protocol:
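After a 24 h incubation with test chemical, transfected HepG2 cells were harvested for RNA; reporter transcripts were measured by RT-PCR and capillary electrophoresis. Values reflect gain or loss of signal relative to DMSO.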

Assay [4] is described as follows: ATG_PBREM_CIS: Attagene CIS-FACTORIAL HepG2 Assay for human Phenobarbital-responsive Enhancer Module (PBREM) (AID 2282955). The conditions noted are these: HepG2 PBREM cis-reporter, Attagene multiplexed transcription; actives raise or lower the signal. Put shortly: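 Measures endogenous factor action on a phenobarbital-responsive enhancer module. HepG2 transiently carrying cis reporters, 24 h treatment, mRNA read-out by RT-PCR plus capillary electrophoresis.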

In assay [5] the target is Signal transducer and activator of transcription 3 (Homo sapiens) (UniProt P40763). The assay is described as follows: ATG_STAT3_CIS: Attagene CIS-FACTORIAL HepG2 Assay for human Signal Transducer and Activator of Transcription 3 (STAT3) (AID 2282963). Particulars: HepG2, Attagene cis-factorial STAT3 reporter transcription; actives raise or lower the signal. Put shortly:
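Cis-factorial format: endogenous transcription factors in HepG2 drive transfected reporter units. After 24 h treatment, reporter RNA was reverse-transcribed, amplified, FAM-labelled and HpaI-digested before CE analysis; activity scored in both directions against DMSO.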

Assay [6] has as its target Hepatocyte nuclear factor 4-alpha (Homo sapiens) (UniProt P41235). The experiment in a line: ATG_HNF4a_TRANS: Attagene TRANS-FACTORIAL HepG2 Assay for human Hepatocyte Nuclear Factor 4 alpha (HNF4a) (AID 2282982; active = hit-call score of the fitted dose curve at least 0.9, where 1 is the maximum). Particulars: HepG2 HNF4a transactivation reporter, mRNA readout. Put shortly:
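Multiplexed reporter assay: transfected HepG2, 24 h exposure, total RNA → oligo(dT) RT → PCR → 6-FAM extension → HpaI digest → CE fluorescence. DMSO = negative control.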

The nature of assay [7]: ATG_M_06_TRANS: Attagene TRANS-FACTORIAL HepG2 Assay for M06 Transcription Factor (Internal Marker) (AID 2282983; active = hit-call score of the fitted dose curve at least 0.9, where 1 is the maximum). The conditions noted are these: HepG2 Attagene TRANS M06 internal marker reporter. A digest of the protocol:
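Human liver HepG2 cells bearing transiently transfected chimeric NR-GAL4 reporter units were treated with chemicals for 24 h. Total RNA was reverse-transcribed, reporter sequences amplified and labelled, then quantified by capillary electrophoresis. Activity was fitted upward relative to DMSO.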

Assay [8] can be described thus: ATG_NF_kB_CIS: Attagene CIS-FACTORIAL HepG2 Assay for human Nuclear Factor Kappa B (NF-kB) (AID 2282991). The conditions noted are these: HepG2 Attagene cis-factorial NF-kB reporter mRNA; actives raise or lower the signal. Put shortly:
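Fluorescence of labelled RT-PCR products separated by capillary electrophoresis gives reporter mRNA levels from transfected HepG2 cells exposed 24 h; values are fitted in both directions relative to DMSO.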

Assay [9] has as its target human Peroxisome Proliferator-activated Receptor alpha (PPARa), PPARA (gene 5465) (UniProt Q07869). The experiment in a line: ATG_PPARa_TRANS: Attagene TRANS-FACTORIAL HepG2 Assay for human Peroxisome Proliferator-activated Receptor alpha (PPARa) (AID 2283001; active = hit-call score of the fitted dose curve at least 0.9, where 1 is the maximum). Put shortly: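 Transfected HepG2 cells treated with test chemical for 24 h. RNA isolated, reverse-transcribed with oligo(dT), PCR-amplified, FAM-labelled and HpaI-digested. Fragments sized by capillary electrophoresis; gain-of-signal fit relative to DMSO.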

Assay [10] deals with human Retinoid X Receptor beta (RXRb), RXRB (gene 6257) (UniProt P28702). The experiment in a line: ATG_RXRb_TRANS: Attagene TRANS-FACTORIAL HepG2 Assay for human Retinoid X Receptor beta (RXRb) (AID 2283013; active = hit-call score of the fitted dose curve at least 0.9, where 1 is the maximum). A digest of the protocol: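 Read-out: reporter mRNA induction via RT-PCR plus capillary electrophoresis fluorescence, analysed as signal increase relative to DMSO. Cells were human HepG2, transiently transfected with GAL4-UAS reporter constructs and chimeric receptor-Gal4 fusions, dosed for 24 h.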
human Retinoid X Receptor beta (RXRb), RXRB (gene 6257), sequence (P28702 whole entry, looked up, the tested form may be a part): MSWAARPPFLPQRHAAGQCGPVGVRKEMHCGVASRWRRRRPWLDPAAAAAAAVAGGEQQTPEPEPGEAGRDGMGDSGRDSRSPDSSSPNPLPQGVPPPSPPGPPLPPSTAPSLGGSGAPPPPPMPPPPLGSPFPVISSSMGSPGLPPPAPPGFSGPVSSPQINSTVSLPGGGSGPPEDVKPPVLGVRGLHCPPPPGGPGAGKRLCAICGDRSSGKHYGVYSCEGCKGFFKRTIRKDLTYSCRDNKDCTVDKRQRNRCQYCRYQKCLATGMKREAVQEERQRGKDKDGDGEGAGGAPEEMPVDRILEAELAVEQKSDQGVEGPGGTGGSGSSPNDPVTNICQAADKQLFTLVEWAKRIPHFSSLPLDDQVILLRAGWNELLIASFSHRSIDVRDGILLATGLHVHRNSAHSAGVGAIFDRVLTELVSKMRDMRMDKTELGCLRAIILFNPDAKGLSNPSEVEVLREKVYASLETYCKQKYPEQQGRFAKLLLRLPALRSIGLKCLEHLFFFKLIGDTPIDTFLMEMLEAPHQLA

Assay [11] deals with Hepatocyte nuclear factor 6 (Homo sapiens) (UniProt Q9UBC0). The experiment in a line: ATG_HNF6_CIS: Attagene CIS-FACTORIAL HepG2 Assay for human Hepatocyte Nuclear Factor 6 (HNF6) (AID 2282952). Particulars: HepG2 Attagene cis-factorial HNF6 reporter transcription; actives raise or lower the signal. Put shortly: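 Endogenous transcription factor activity in human HepG2 liver cells was captured through cis-regulated reporter constructs. After 24 h treatment, reporter mRNA was measured by RT-PCR with capillary electrophoresis, and activity was fitted in both directions relative to DMSO.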
Hepatocyte nuclear factor 6 (Homo sapiens), sequence (Q9UBC0 whole entry, looked up): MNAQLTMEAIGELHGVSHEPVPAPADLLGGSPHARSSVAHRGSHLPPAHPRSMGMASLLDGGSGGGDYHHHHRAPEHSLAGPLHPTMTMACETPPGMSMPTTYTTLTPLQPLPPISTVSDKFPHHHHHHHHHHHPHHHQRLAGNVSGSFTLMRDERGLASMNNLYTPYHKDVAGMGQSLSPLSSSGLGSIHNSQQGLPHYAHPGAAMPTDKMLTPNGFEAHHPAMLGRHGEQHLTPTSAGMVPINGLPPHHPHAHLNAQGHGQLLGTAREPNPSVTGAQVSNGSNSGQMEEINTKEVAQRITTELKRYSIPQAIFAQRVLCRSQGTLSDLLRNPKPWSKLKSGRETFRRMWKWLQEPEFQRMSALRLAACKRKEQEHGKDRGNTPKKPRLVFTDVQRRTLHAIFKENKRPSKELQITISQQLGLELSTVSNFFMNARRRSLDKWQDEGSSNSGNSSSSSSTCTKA

Assay [12] is described as follows: ATG_NRF2_ARE_CIS: Attagene CIS-FACTORIAL HepG2 Assay for human Nuclear Factor Erythroid 2 Related Factor 2 (NFR2) response to Antioxidant Response Elements (ARE) (AID 2282992). The conditions noted are these: HepG2 Attagene ARE/NRF2 reporter, transcription factor activity; actives raise or lower the signal. Put shortly:
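Endogenous transcription factor activity in human liver HepG2 cells is tracked via a cis-element-driven reporter within a multiplexed set. mRNA induction is read by RT-PCR and capillary electrophoresis after 24 h, with DMSO as baseline.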

Assay [13] in a line: TOX21_p53_BLA_p3_viability: Viability Assessment in the Tox21 HCT-116 p53 Agonism Beta-lactamase Assay, Phase 3 (AID 2283593; active = hit-call score of the fitted dose curve at least 0.9, where 1 is the maximum;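 also: cells exposed to compound for 16 h before reading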). Put shortly:
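Cellular ATP was quantified by CellTiter-Glo luminescence, read after 30 min at room temperature. Beforehand, HCT116 cells (4000/well) received compound 5 h post-seeding, 217-fold diluted from DMSO, then incubated 16 h at 37C.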

The target in assay [14] is Cellular tumor antigen p53 (Homo sapiens) (UniProt P04637). The assay is described as follows: TOX21_p53_BLA_p3_ratio: Tox21 HCT-116 p53 Agonism Beta-lactamase Assay, Ratio, Phase 3 (AID 2283596; active = hit-call score of the fitted dose curve at least 0.9, where 1 is the maximum). A digest of the protocol:
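Cells were seeded at 4000/well, rested 5 h at 37C, then dosed with DMSO compound solutions (217-fold dilution) for 16 h. CCF4-AM substrate was loaded for 2 h at room temperature, and the 460/530 nm emission ratio was fitted for gain of signal versus DMSO.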

Assay [15] shares this target. The assay is described as follows: TOX21_p53_BLA_p5_ratio: Tox21 HCT-116 p53 Agonism Beta-lactamase Assay, Ratio, Phase 5 (AID 2283599; active = hit-call score of the fitted dose curve at least 0.9, where 1 is the maximum). Put shortly:
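Beta-lactamase reporter ratio (blue 460 nm over green 530 nm, 405 nm excitation) after 2 h CCF4-AM loading, in HCT-116 cells exposed 16 h at 37 C to compounds pinned at 217-fold dilution. Increases relative to DMSO baseline scored.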

For assay [16] the target is unchanged. The assay is described as follows: TOX21_p53_BLA_p4_ratio: Tox21 HCT-116 p53 Agonism Beta-lactamase Assay, Ratio, Phase 4 (AID 2283601; active = hit-call score of the fitted dose curve at least 0.9, where 1 is the maximum). A digest of the protocol: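 Signal is the blue/green (460nm/530nm) ratio of cleaved versus uncleaved CCF4-AM substrate, read after 2 h substrate loading. Cells were HCT116 carrying the p53-responsive beta-lactamase reporter, dosed 16 h at 37C, 5% CO2; CellTiter-Glo measured in parallel.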

Assay [17] is described as follows: ATG_Oct_MLP_CIS: Attagene CIS-FACTORIAL HepG2 Assay for human Octamer-Binding Transcription Factor (Oct) (AID 2282993). Particulars: HepG2 Attagene cis-factorial Oct reporter, mRNA; actives raise or lower the signal. A digest of the protocol: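 Cells of the HepG2 line express promoter-controlled reporter sequences whose mRNA levels, after 24 h treatment, are measured by RT-PCR and capillary electrophoresis. Increases and decreases are scored relative to DMSO.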

A short description of assay [18]: ATG_SREBP_CIS: Attagene CIS-FACTORIAL HepG2 Assay for human Sterol Regulatory Element Binding (SREBP) (AID 2282962). The conditions noted are these: HepG2 Attagene cis-factorial SREBP reporter, mRNA; actives raise or lower the signal. Put shortly:
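Endogenous factor activity is measured in HepG2 through multiplexed reporter units under cis-element control. Following a 24 h incubation, reporter transcripts are reverse-transcribed, PCR-amplified and sized by capillary electrophoresis; activity is fitted in both directions relative to DMSO.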

Assay [19] is described as follows: TOX21_p53_BLA_p5_viability: Viability Assessment in the Tox21 HCT-116 p53 Agonism Beta-lactamase Assay, Phase 5 (AID 2283600; active = hit-call score of the fitted dose curve at least 0.9, where 1 is the maximum). A digest of the protocol:
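Viability is taken from cellular ATP content, measured by luciferase luminescence in the same wells after the beta-lactamase ratio read. Cells are seeded at 4000 per well and exposed to DMSO-dissolved compounds, diluted 217-fold, for 16 h.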

Assay [20] can be described thus: TOX21_p53_BLA_p2_viability: Viability Assessment in the Tox21 HCT-116 p53 Agonism Beta-lactamase Assay, Phase 2 (AID 2283591; active = hit-call score of the fitted dose curve at least 0.9, where 1 is the maximum;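 also: compound exposure lasted 16 h at 37 °C; actives lower the ATP signal meaning cytotoxicity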). Put shortly:
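Cytotoxicity readout: CellTiter-Glo ATP luminescence, 30 min at room temperature, after the beta-lactamase read. Cells were HCT116 exposed 16 h at 37C to compounds pin-transferred at 217-fold dilution from DMSO stocks.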

Signal transducer and activator of transcription 3 (Homo sapiens), sequence (P40763 whole entry, looked up): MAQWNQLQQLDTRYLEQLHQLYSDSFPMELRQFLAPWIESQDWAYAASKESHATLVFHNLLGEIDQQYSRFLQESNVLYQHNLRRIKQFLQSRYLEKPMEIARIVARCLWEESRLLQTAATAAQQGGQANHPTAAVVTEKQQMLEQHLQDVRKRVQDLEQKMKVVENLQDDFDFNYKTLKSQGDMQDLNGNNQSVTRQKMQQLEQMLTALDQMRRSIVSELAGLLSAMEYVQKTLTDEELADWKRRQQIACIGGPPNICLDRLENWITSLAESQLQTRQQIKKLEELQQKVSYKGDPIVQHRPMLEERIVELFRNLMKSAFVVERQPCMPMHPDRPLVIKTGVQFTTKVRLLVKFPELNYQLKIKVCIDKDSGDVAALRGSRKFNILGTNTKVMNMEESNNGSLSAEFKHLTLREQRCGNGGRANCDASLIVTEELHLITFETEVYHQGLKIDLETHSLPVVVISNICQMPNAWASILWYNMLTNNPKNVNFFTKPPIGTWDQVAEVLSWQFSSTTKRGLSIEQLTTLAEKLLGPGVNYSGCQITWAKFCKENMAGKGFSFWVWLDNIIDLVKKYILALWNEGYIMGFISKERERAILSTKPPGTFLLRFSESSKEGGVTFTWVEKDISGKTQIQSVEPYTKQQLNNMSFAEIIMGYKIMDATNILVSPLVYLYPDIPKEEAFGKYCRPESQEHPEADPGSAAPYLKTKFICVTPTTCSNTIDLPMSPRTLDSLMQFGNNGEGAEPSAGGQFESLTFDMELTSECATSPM
human Peroxisome Proliferator-activated Receptor alpha (PPARa), PPARA (gene 5465), sequence (Q07869 whole entry, looked up, the tested form may be a part): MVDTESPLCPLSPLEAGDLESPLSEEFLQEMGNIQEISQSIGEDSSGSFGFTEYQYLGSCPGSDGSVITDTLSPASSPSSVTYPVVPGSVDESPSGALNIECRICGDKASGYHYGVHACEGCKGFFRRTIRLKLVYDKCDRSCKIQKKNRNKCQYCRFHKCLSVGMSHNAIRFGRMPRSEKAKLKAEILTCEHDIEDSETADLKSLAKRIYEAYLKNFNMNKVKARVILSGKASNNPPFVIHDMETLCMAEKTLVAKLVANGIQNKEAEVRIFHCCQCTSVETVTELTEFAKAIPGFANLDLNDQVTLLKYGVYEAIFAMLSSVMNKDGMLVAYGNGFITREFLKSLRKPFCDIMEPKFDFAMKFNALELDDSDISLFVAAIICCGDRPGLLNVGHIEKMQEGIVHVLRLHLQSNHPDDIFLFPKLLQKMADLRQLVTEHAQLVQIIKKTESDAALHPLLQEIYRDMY
Heat shock factor protein 1 (Homo sapiens), sequence (Q00613 whole entry, looked up): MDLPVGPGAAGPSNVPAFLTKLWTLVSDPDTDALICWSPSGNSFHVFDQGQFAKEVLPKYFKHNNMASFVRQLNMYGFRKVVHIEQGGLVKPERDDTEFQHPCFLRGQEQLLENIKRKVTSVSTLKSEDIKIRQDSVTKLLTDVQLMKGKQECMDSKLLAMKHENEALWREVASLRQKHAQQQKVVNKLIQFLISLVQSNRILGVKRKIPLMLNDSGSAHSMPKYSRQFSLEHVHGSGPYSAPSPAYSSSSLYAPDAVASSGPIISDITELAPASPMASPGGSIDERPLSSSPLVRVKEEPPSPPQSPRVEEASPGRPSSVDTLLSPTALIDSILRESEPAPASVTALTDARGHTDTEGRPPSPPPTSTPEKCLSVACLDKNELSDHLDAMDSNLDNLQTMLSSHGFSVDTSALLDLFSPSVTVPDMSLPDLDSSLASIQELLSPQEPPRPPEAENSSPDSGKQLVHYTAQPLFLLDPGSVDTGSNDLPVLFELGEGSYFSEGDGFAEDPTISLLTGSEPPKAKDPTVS
Hepatocyte nuclear factor 4-alpha (Homo sapiens), sequence (P41235 whole entry, looked up): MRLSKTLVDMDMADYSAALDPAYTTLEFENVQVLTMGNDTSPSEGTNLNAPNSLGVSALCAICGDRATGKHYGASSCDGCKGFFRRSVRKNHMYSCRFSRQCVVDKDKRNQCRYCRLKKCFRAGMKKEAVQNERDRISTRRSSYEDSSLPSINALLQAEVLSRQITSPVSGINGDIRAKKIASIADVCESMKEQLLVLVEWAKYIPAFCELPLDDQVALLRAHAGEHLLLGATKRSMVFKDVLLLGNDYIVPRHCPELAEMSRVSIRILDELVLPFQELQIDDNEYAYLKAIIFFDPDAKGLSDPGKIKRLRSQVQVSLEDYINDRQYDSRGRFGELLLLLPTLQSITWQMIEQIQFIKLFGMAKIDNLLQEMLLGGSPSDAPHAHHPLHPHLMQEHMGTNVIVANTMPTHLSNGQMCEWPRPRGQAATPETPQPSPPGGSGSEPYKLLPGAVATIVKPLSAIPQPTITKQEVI
Cellular tumor antigen p53 (Homo sapiens), sequence (P04637 whole entry, looked up): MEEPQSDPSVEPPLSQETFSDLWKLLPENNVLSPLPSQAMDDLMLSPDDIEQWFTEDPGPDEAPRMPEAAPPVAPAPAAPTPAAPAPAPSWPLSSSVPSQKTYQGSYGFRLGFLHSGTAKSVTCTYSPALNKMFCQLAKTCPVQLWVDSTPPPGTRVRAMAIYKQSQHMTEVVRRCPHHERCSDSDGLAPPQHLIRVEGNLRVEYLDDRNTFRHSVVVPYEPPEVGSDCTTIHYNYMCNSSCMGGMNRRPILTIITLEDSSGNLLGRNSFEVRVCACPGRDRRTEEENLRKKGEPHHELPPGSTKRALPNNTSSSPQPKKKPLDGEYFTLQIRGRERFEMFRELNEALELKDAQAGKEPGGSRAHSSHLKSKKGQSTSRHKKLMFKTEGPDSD

On to `O=C(OCc1ccccc1)c1ccccc1`, for which the call in assay [1], in [2], in [3], in [4], in assay [5] and in assay [6] was inactive. Besides, the result in assay [7], in assay [8], in assay [9] and in assay [10] was inactive.

`C=CCOC(=O)C(=C)C`: the molecule was called inactive in assay [1], in assay [2], in assay [11], in [4], in assay [5] and in [6]. For the same molecule, the molecule was called inactive in [7], in assay [12], in assay [9], in [10], in assay [13] and in assay [14]. Further, the outcome in [15] and in assay [16] was inactive.

Turning to `O=C1CCCCCCCCCCCCCC1`, the molecule was classed as inactive in assay [2], in assay [11], in [4], in assay [7], in assay [8] and in [17]. The outcome in assay [13], in [14] and in [15] was inactive. Moreover, the AC50 (usually the concentration giving half of the maximal activity seen) is 62.1 µM (active) in [3], 32.6 µM (active) in assay [12] and 13 µM (active) in assay [10].

`COC(=O)/C=C\C(=O)OC`: the AC50 in [2] is 128 µM (active); in assay [12], 10.5 µM (active). Also, the result in assay [3], in assay [4], in assay [18], in [5], in assay [6] and in assay [7] was inactive. Moreover, the molecule was called inactive in [9], in assay [10], in [13], in assay [15] and in assay [19].

Regarding `CCC(=O)OCc1ccc(OC)cc1`, the outcome in assay [1], in [2], in assay [11], in assay [4], in assay [5] and in [6] was inactive. Also, the call in [8], in assay [12], in [17], in assay [10], in assay [20] and in assay [14] was inactive. Further, the result in [15] and in assay [16] was inactive.
